TROY signal inh – blocks TROY-dependent signaling in reporter cells | Q293 LMP1-TROYcd NF-kB luciferase reporter, 4 h | inhibition, % at 10 µM | 0.98% of 360,000 active | AID 1347056;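 active = compounds whose plate-normalised and pattern-corrected inhibition of the luciferase reporter signal at the single screening dose is 50% or more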
CF NFkB inh – cystic fibrosis NF-kB activation inhibition; KKLEB NF-kB-GFP reporter, PAF-induced, GFP fluorescence overnight; inhibition, % at 5 µM; 0.86% of 360,000 active; AID 588850;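 active = at least 50% inhibition at 5 µM, scaled per plate between neutral and stimulator controls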;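 note: PAF is a Pseudomonas aeruginosa culture filtrate used as stimulus; plate controls were PAF-stimulated DMSO wells for no effect and unstimulated DMSO wells for full effect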
Peg3 promoter – Peg3 promoter activity inhibition | 1.7% of 360,000 active | inhibition, % at 20 µM | HeLa PEG-Prom luciferase reporter, luminescence, overnight;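 active = inhibition of at least 50% at 20 µM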
KKLEB cytotox – CF airway cell cytotoxicity counter-screen; activity change (cytotoxicity), % at 5 µM; 0.36% of 360,000 active; AID 602141; KKLEB CF airway cells viability, ATPlite luminescence, overnight; hits give low values; cells stimulated with P. aeruginosa culture filtrate;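 active = corrected activity change at or below -50% at 5 µM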
TWEAK Fn14 block – blocks TWEAK-Fn14 interaction in a reporter cell assay. TWEAK-stimulated Fn14 reporter cells, luciferase luminescence, 8 h. inhibition, % at 10 µM. 2% of 360,000 active. AID 1159606; in the data active = inhibition above about 50%
HIF-2a inh – HIF-2a inhibition | 786-0 RCC cells HIF-2a reporter, luciferase luminescence, overnight | inhibition, % at 18.8 µM | 0.72% of 360,000 active;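 active = inhibition of the luminescence signal of 40% or more relative to plate controls, in a single-dose primary screen at 18.75 µM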
An asterisk follows results filed as active; i = inactive; . = no result shown. Sampled rows, rich in hits. Any-hit rate of the full collection: about 4%.

SMILES | TROY signal inh | CF NFkB inh | Peg3 promoter | KKLEB cytotox | TWEAK Fn14 block | HIF-2a inh
Cc1ccc(-n2nc3c(=O)n(CCCC(=O)NCC(C)c4ccccc4)nc(C)c3c2C)cc1 (centres undefined) | 2.5 | -9.5 | -5.5 | -2.3 | -3.0 | 4.4
N#Cc1c(-c2ccccc2)nc(SCC(=O)N2c3ccccc3Sc3ccccc32)[nH]c1=O | 55.0* | -2.5 | -9.5 | -12.7 | -27.6 | 17.2
CCCCC(=O)NC(c1ccc(OC)c(OC)c1)c1c(O)ccc2ccccc12 (centres undefined) | -5.0 | 3.9 | 11.1 | 0.4 | 16.9 | 4.8
O=C(NNC(=O)c1ccccc1OCc1ccccc1Cl)c1csc(N2CCOCC2)n1 | -10.1 | -17.7 | 21.1 | -8.0 | -59.5 | -17.2
CN(C(=O)C1CCCO1)C1CCS(=O)(=O)C1 (centres undefined) | -2.0 | 7.2 | 5.0 | 9.1 | -5.2 | 12.4
CC(C)(C)c1ccc(/C=C2\SC(=O)N(CCNC(=O)c3cccc(S(=O)(=O)N4CCOCC4)c3)C2=O)cc1 | 83.5* | -3.4 | 16.6 | -22.3 | 93.0* | 8.6
Cc1ccccc1NC(=O)c1cccc(C(=O)Nc2ccccc2C)n1 | 12.0 | -31.3 | 7.8 | -10.6 | -5.5 | 20.2
O=C1N(c2ccccc2)C[C@@H]2C[C@@H](c3cc4ccccc4o3)N3CCC[C@@]123 | 47.6 | 87.2* | 104.6* | -65.7* | 84.3* | -7.9
O=C(NNc1ncc(C(F)(F)F)cc1Cl)c1ccc(Cl)c(Cl)c1 | 0.6 | -7.5 | 1.9 | 4.5 | 3.8 | 15.7
O=[N+]([O-])c1ccc(/C=N/Nc2ccnc3cc(Cl)ccc23)o1 | -36.9 | -29.8 | 93.1* | 2.0 | -12.8 | -165.9
CC(C)CC(N)c1csc(NC(=O)C(c2ccccc2)c2ccccc2)n1 (centres undefined) | -2.8 | 29.3 | 95.0* | -13.6 | -3.2 | 1.2
O=C(CCN1C(=O)/C(=C\c2ccccc2F)SC1=S)N1CCCCC1 | -13.0 | 95.7* | 104.4* | 0.5 | 15.5 | 8.1
O=C1C=CC2=C3c4cc(O)c(O)cc4CC3(O)COC2=C1O (centres undefined) | -0.5 | 19.1 | 34.2 | -5.9 | 86.0* | 7.4
COC(=O)c1ccc2nc(-c3ccc(Cl)cc3)c(Cc3ccc(OC)cc3C)n2c1 | 51.3* | . | . | . | 81.5* | -34.6
Cc1csc(SCC(=O)NC2CCS(=O)(=O)C2)n1 (centres undefined) | -8.5 | -15.0 | 6.2 | 1.1 | 7.3 | 13.6
O=C(Nc1ccc(F)c(Cl)c1)c1cc(C2CCCCN2C(=O)c2ccc3c(c2)CCO3)on1 (centres undefined) | 19.8 | -9.0 | 12.8 | 0.8 | 0.0 | 5.7
O=C1NC[C@H](CCCCN2CCN(CC3CCCCC3)C(=O)C2=O)N(CC2CCCCC2)C1=O | 0.3 | . | . | . | -10.0 | 3.5
O=C(Nc1nnc(Cc2c[nH]c3ccccc23)s1)c1ccc(Cl)cc1Cl | -4.0 | -16.4 | -54.4 | 6.2 | 65.4* | -27.2
O=C(CCCc1ccccn1)c1ccccc1 | 43.2 | 14.7 | -71.9 | -23.3 | 83.6* | -47.6
CC(C)(C)c1cc(NC(=O)C2CCCO2)no1 (centres undefined) | 60.7* | 6.4 | -127.3 | 4.5 | 64.7* | -186.2
COc1ccc(OCc2cccc(C(=O)Nc3ccc(CN4CCCCC4)cc3)c2)cc1 | -99.3 | 17.1 | -162.4 | -20.5 | -39.1 | -35.5
COc1ccc(CCNCC(O)Cn2c3ccccc3c3ccccc32)cc1OC (centres undefined) | -28.7 | 36.1 | 110.6* | -39.3 | 7.1 | 8.6
CC1(C(=O)NS(=O)(=O)c2ccc(Br)cc2)CCN1C(=O)CCC1CCCC1 (centres undefined) | -1.7 | -8.9 | 0.1 | 2.6 | -22.2 | 11.1
COc1ccccc1OCC(=O)Nc1cc(S(=O)(=O)N2CCOCC2)ccc1N1CCCCC1 | -3.9 | 24.5 | 0.4 | -9.5 | 16.4 | 5.8
Cc1ccc(NC(=O)CN2CCN(C(=O)c3ccco3)CC2)cc1S(=O)(=O)N(C)C | 6.3 | 8.5 | 8.5 | -12.2 | -8.5 | 13.9
SMILES | TROY signal inh | CF NFkB inh | Peg3 promoter | KKLEB cytotox | TWEAK Fn14 block | HIF-2a inh
O=C(COC(=O)C1CC1)NCCc1ccc(Cl)cc1 | -0.1 | -1.5 | -9.8 | -1.3 | -8.5 | 10.1
NS(=O)(=O)c1ccc(CCNCc2ccccc2OCc2ccc(Cl)cc2)cc1 | -9.3 | 14.3 | 86.8* | -0.4 | 2.8 | -2.1
CCCNC(=O)c1cc(C2CCCCN2S(=O)(=O)c2ccccc2)on1 (centres undefined) | 8.4 | -2.4 | -7.9 | -0.4 | 4.2 | -5.0
Cc1nc(CN(C)c2ncnc3ccc(-c4ccc5c(c4)OCO5)cc23)cs1 | 21.3 | -18.8 | 32.2 | -12.6 | 27.2 | 54.9*
Cc1nc2c(-c3ccc(F)cc3)cnn2c(N)c1-c1ccccc1 | 93.6* | -1.1 | -10.4 | -53.8* | 104.2* | 24.9
COc1cc(/C=N/Nc2nc3c(c(=O)n(C)c(=O)n3C)n2Cc2ccccc2)ccc1OC(=O)c1ccco1 | 42.4 | -78.8 | 21.8 | 9.3 | 71.7* | -29.4
Oc1cccc(Nc2c3ccccc3nc3ccccc23)c1 | 19.7 | -95.9 | 75.9* | -11.0 | -8.8 | 39.6
CN(C)CCNC(=O)COc1ccc(C23CC4CC(CC(C4)C2)C3)cc1 | 5.5 | 26.0 | 96.7* | -31.5 | -17.5 | 8.1
CCOc1ccc(-c2cn3ccccc3n2)cc1 | -5.8 | -24.7 | -82.6 | -51.3* | 62.4* | -78.8
O=S(=O)(Nc1ccc(O)c(Sc2nc3ccccc3s2)c1)c1cccc2ccccc12 | 67.5* | 23.0 | -33.5 | 1.7 | 50.3* | 25.5
C=CC[C@@H](CC(=O)OC(C)(C)C)C(=O)OC[C@@H]1CCCN1C(=O)[C@@H](CC=C)CC(=O)N(CCO)Cc1ccccc1 | -2.1 | 16.1 | 16.3 | -27.0 | 5.2 | 6.0
O=C(CCCNS(=O)(=O)c1ccc(F)cc1)Nc1ccc(F)cc1 | 1.0 | -19.8 | 8.8 | 0.2 | 97.2* | 5.1
Cc1ccc(C(=O)Nc2ccccc2N2CCCCC2)o1 | 4.4 | -8.9 | 9.1 | 34.0 | -10.7 | 0.5
CCN1CCN(c2nc(-c3ccccc3)c3ccccc3n2)CC1 | 3.1 | 8.6 | 24.3 | -2.9 | 14.7 | -7.9
Cc1ccc([N+](=O)[O-])c(NC(=O)COC(=O)CCNS(=O)(=O)c2cccs2)c1C | -4.2 | -1.2 | 4.0 | -1.0 | -5.6 | 5.1
CN1CCN(c2ccccc2NC(=O)Cn2ncc3c([nH]c4ccccc43)c2=O)CC1 | -4.1 | 14.4 | -3.3 | 6.0 | 10.6 | 19.6
COc1ccc(N(C(=O)Cn2nnc(-c3ccc(F)cc3)n2)C(C)C(=O)NC2CCCC2)cc1 (centres undefined) | 1.8 | 17.0 | 21.1 | -4.3 | -22.9 | 15.5
Cc1[nH]nc(-c2cccnc2)c1N=NN(C)C | 33.4 | 5.3 | 71.2* | -16.3 | 22.4 | 29.0
CC(C)c1ccc(S(=O)(=O)c2nnn3c2nc(N2CCCCC2)c2ccccc23)cc1 | 9.7 | 12.7 | -3.1 | 6.1 | 0.6 | 8.6
COc1ccc(N2CCN(C(=O)CSc3nnc4n3C(C)(C)Cc3ccccc3-4)CC2)cc1 | 1.8 | -5.7 | 17.2 | -0.3 | 10.5 | 2.8
O=C(O)Cc1sc(Nc2cccc3ccccc23)nc1-c1ccc(Cl)cc1 | 30.3 | 2.1 | 9.0 | -21.1 | 4.6 | -2.1
C=CCC[C@@H](Cc1ccc(F)cc1)C(=O)OC[C@H](Cc1c[nH]c2ccccc12)NC(=O)[C@H](CC=C)CC(=O)N(CCO)Cc1ccccc1 | 17.2 | 2.1 | 64.4* | 2.3 | 59.7* | -21.0
